Results from PMC13083723 (Patterns, 2026).
About 190 (3.5%) of roughly 5,400 compounds showed an effect of 50% or more. For the sample, strong results were picked, then their nearest neighbours and some compounds at random.

What follows are molecules tested on Vero-E6 (assay: primary screen, phospholipidosis by LipidTOX staining; higher = more effect of the substance). Conditions: 10 µM.
Summary of the method: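 Drug-induced phospholipidosis detected with HCS LipidTOX Red reagent in Vero-E6 cells. Compounds tested at 10 μM, with amiodarone (10 μM) as positive control and DMSO (0.1 v/v %) as vehicle.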

Row | Compound | result_ITMP [%]
1 | Cc1cc(Nc2cc(CN3CCOCC3)c3nc(C)c(Cc4ccc(Cl)cc4F)n3n2)[nH]n1 | 13
2 | CSCCC(N)C(=O)O (stereo not drawn) | -3.06
3 | C[C@@H](O[C@H]1OCCN(Cc2n[nH]c(=O)[nH]2)[C@H]1c1ccc(F)cc1)c1cc(C(F)(F)F)cc(C(F)(F)F)c1 | 2.55
4 | CCN1C(=O)CN=C2NC=C(c3ccc(-c4nnc[nH]4)nc3C)N=C21 | -2.57
5 | CC1(C)S[C@@H]2C(N3C(=O)[C@@H](c4ccccc4)NC3(C)C)C(=O)N2[C@H]1C(=O)[O-] (stereo partly drawn) | -1.52
6 | O=C(O)[C@@H](S)[C@@H](S)C(=O)O | -5.93
7 | O=C([O-])CN1CCN(CC(=O)[O-])CCN(C(CO)C(O)CO)CCN(CC(=O)[O-])CC1.[Gd+3] (stereo not drawn) | -1.16
8 | COc1ccccc1N1CCN(CCN2C(=O)c3ccccc3C(C)(C)C2=O)CC1 | 2.7
9 | COc1ccc2c3c([nH]c2c1)[C@H](CC(C)C)N1C(=O)[C@H](CCC(=O)OC(C)(C)C)NC(=O)[C@@H]1C3 | -1.42
10 | O=C1NNc2nc(CN3Cc4ccccc4C3)nc3cccc1c23 | 0.43
11 | CO/N=C(\C(=O)N[C@@H]1C(=O)N2C(C(=O)[O-])=C(COC(N)=O)CS[C@H]12)c1ccco1 | -1.04
12 | CN1CCCC1CCSc1ccc(O)cc1 (stereo not drawn) | 2.34
13 | C=C[C@@]1(C)CC(=O)[C@]2(O)[C@@]3(C)[C@@H](O)CCC(C)(C)[C@@H]3C(OC(=O)CCN(C)C)C(OC(C)=O)[C@@]2(C)O1 (stereo partly drawn) | 4.63
14 | O=S(=O)([O-])c1ccc(O)cc1 | -0.61
15 | C(=C\c1ccccc1)/CN1CCN(CCOC(c2ccccc2)c2ccccc2)CC1 | 7.08
16 | CC/C(=C(\c1ccc(OCCN(C)C)cc1)c1cccc(O)c1)c1ccccc1 | 77.7
17 | CNCCC(Oc1ccc(C(F)(F)F)cc1)c1ccccc1 (stereo not drawn) | 54.3
18 | NC[C@H]1O[C@H](O[C@H]2[C@H](O[C@@H]3O[C@H](CO)[C@@H](O)[C@H]3O)[C@@H](O)[C@H](N)C[C@@H]2N)[C@H](N)[C@@H](O)[C@@H]1O | -1.8
19 | C[C@]12CCC(=O)C=C1CCC1C2CC[C@@]2(C)C1CC[C@@H]2O (stereo partly drawn) | 2.46
20 | C=C1/C(=C\C=C2/CCC[C@]3(C)[C@@H]([C@H](C)/C=C/[C@H](C)C(C)(C)O)CC[C@@H]23)C[C@@H](O)C[C@@H]1O | -2.3
21 | CN1CCC(Nc2ncc3ncnc(Nc4ccc(F)c(Cl)c4)c3n2)CC1 | 76.5
22 | NC[C@@H]1O[C@H](O[C@H]2[C@@H](O)[C@H](O[C@@H]3[C@@H](O)[C@H](N)C[C@H](N)[C@H]3O[C@H]3O[C@H](CO)[C@@H](O)[C@H](O)[C@H]3N)O[C@@H]2CO)[C@H](N)[C@@H](O)[C@@H]1O | -1.27
23 | CN(C)CC/C=C1\c2ccccc2CSc2ccccc21 | 43.7
24 | Cc1c(Cl)cccc1S(=O)(=O)Nc1nc(NCCc2ccccc2)nc2c1CN(Cc1ccccc1)CC2 | -0.11

Row | Compound | result_ITMP [%]
25 | CC(C)(C)C(=O)Oc1ccc(S(=O)(=O)Nc2ccccc2C(=O)NCC(=O)[O-])cc1 | -1.15
26 | COCCCOc1ccnc(CS(=O)c2nc3ccccc3[n-]2)c1C (stereo not drawn) | -0.77
27 | Nc1ncnc2c1c(-c1cccc(OCc3ccccc3)c1)cn2C1CC(CN2CCCC2)C1 (stereo in doubt) | 41.5
28 | c1cnc2c([O][Ga]([O]c3cccc4cccnc34)[O]c3cccc4cccnc34)cccc2c1 | 5.3
29 | CN1CCC(COc2cnc(-c3cccc(Cn4nc(-c5cccc(C#N)c5)ccc4=O)c3)nc2)CC1 | 2.15
30 | c1ccc([C@@H]2C[C@H]2NC2CCNCC2)cc1 | 27.9
31 | Cc1onc(-c2ccccc2Cl)c1C(=O)N[C@@H]1C(=O)N2[C@@H]1SC(C)(C)[C@@H]2C(=O)[O-] | 4.56
32 | CCOc1ccc(/N=C(/C)Nc2ccc(OCC)cc2)cc1 | 3.29
33 | CO[C@H]1O[C@@H]2O[C@@]3(C)CC[C@H]4[C@H](C)CC[C@@H]([C@H]1C)[C@@]24OO3 | -0.98
34 | CO[C@H]1/C=C/O[C@@]2(C)Oc3c(C)c(O)c4c(O)c(cc([O-])c4c3C2=O)NC(=O)/C(C)=C\C=C\C(C)[C@H](O)[C@@H](C)[C@@H](O)[C@@H](C)[C@H](OC(C)=O)[C@@H]1C (stereo partly drawn) | -1.11
35 | CNC(=O)c1ccccc1Nc1nc(Nc2ccc(N3CCOCC3)cc2OC)ncc1Cl | 3.78
36 | Cc1cc(/C=C2\SC(=O)N(c3ccccc3)C2=O)c(C)n1-c1cccnc1 | -6.01
37 | N[C@@]1(C(=O)O)CC[C@H](C(=O)O)C1.N[C@]1(C(=O)O)CC[C@@H](C(=O)O)C1 | -0.35
38 | O[C@@H]1CO[C@H]2[C@@H]1OC[C@@H]2O | -0.79
39 | CCOC(=O)Nc1ccc2c(c1)N(C(=O)CCN1CCOCC1)c1ccccc1S2 | -8.3
40 | O=C1NCN(c2ccccc2)C12CCN(CCCC(c1ccc(F)cc1)c1ccc(F)cc1)CC2 | 1.98
41 | COc1ccc(CCN(C)CCc2ccc(OC)c(OC)c2)cc1OC | -1.15
42 | CN1CCN(CCCN2c3ccccc3Sc3ccc(C(F)(F)F)cc32)CC1 | 81.3
43 | CSCC[C@H](NC(=O)[C@H](CC(C)C)NC(=O)CNC(=O)[C@H](Cc1ccccc1)NC(=O)[C@H](Cc1ccccc1)NC(=O)[C@H](CCC(N)=O)NC(=O)[C@H](CCC(N)=O)NC(=O)[C@@H]1CCCN1C(=O)[C@H](CCCCN)NC(=O)[C@@H]1CCCN1C(=O)[C@@H](N)CCCNC(=N)N)C(N)=O | -6.88
44 | Clc1ccc2c(c1)N=C(N1CCNCC1)c1ccccc1N2 | 77.7
45 | CC(CN(C)C)CN1c2ccccc2Sc2ccc(C#N)cc21 (stereo not drawn) | 42.4
46 | COc1cc2c(NC3CCN(C(C)C)CC3)nc(C3CCCCC3)nc2cc1OCCCN1CCCC1 | 60.7
47 | C[C@H](CCC(=O)O)[C@H]1CC[C@H]2[C@@H]3C[C@H](O)[C@@H]4C[C@H](O)CC[C@]4(C)[C@H]3CC[C@]12C | 1.59
48 | CC1(COc2ccc3c(c2)ncn3-c2ccc3cccc(N4CCC(N)CC4)c3n2)COC1 | 64.2
